Holding throughout (assay): qHTS profiling for inhibitors of Plasmodium falciparum proliferation (AID 504749); note: nearly all actives have a fitted effect of over 60% in size
Holding throughout (settings): P. falciparum in erythrocytes, SYBR Green DNA, 72 h; series mostly up to 28.7 µM
Background: qHTS replaces the single test concentration by a dilution series.

One assay relates to FAB9. In a few lines: (§1)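 P. falciparum-infected erythrocytes (0.3% parasitemia, 2.5% hematocrit final) were exposed to compounds for 72 h at 37 C in 5% CO2, then lysed with SYBR Green buffer overnight at room temperature; parasite DNA fluorescence was normalized to artemisinin and DMSO controls.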
The next assay relates to GB4. In a few lines:
as §1

The subject of another assay is HB3. The gist of the method: as §1
Another assay concerns ICS. The gist of the method:
as §1

The subject of a further assay is JCK. The gist of the method: as §1
The next assay concerns N140. The gist of the method:
as §1

The subject of the next assay is P93_24. In a few lines: as §1
For a further assay, the system named is P94_40. In a few lines:
as §1

Another assay relates to PAD. In a few lines: as §1
Another assay deals with PC15. In a few lines:
as §1

This is an account of results in PubChem BioAssay (NCATS).

Results filed as inconclusive are left out. Activity calls are given as the source filed them. Calls come from the whole dose curve; as a rule, active = well fitted inhibition curve with a large enough effect; inconclusive = small, poorly fitted or top-dose-only effect; inactive = flat fitted curve, though single readings scatter.
Potency is the fitted concentration of half-maximal effect.

`COC([CH2][Hg])CNC(=O)c1ccccc1OCC(=O)O` (stereo not given): the Potency entry in the assay with FAB9, in the assay on GB4, with HB3, with ICS, with JCK and with N140 was “inactive” throughout. The Potency result in the assay with P93_24, in the assay with P94_40, in the assay on PAD and in the assay on PC15 was “inactive” throughout.

For `[O]=[Cr](=[O])([OH])[O][Cr](=[O])(=[O])[OH]`, the Potency entry in the assay with FAB9, in the assay with GB4, with HB3, in the assay with ICS, with JCK and with N140 was “inactive” throughout. Also, the Potency result with P93_24, with P94_40, in the assay with PAD and in the assay with PC15 was “inactive” throughout.

With `Clc1ccc(C2(Cn3cncn3)OCCO2)c(Cl)c1`, the Potency result with FAB9, in the assay with GB4, in the assay with HB3, in the assay with ICS, in the assay with JCK and in the assay with N140 was “inactive” throughout. The Potency result in the assay on P93_24, in the assay with P94_40, in the assay with PAD and in the assay on PC15 was “inactive” each time.

For `COc1ccc(OC)c(C(O)C(C)N)c1` (stereo not given), the Potency result in the assay with FAB9, in the assay on GB4, in the assay with HB3, with ICS, with JCK and in the assay on N140 was “inactive” throughout. Also, the Potency result with P93_24, in the assay on P94_40, in the assay with PAD and with PC15 was “inactive” throughout.

Consider `C=CCN(C1=NCCN1)c1c(Cl)cccc1Cl`, for which the Potency entry in the assay on FAB9, with GB4, with HB3, in the assay on ICS, in the assay with JCK and in the assay on N140 was “inactive” in each case. Also, the Potency result in the assay with P93_24, in the assay on P94_40, with PAD and in the assay on PC15 was “inactive” each time.

In the case of `O=C1C2CC=CCC2C(=O)N1SC(Cl)(Cl)Cl` (stereo not given), the Potency result with FAB9, in the assay on GB4, in the assay on HB3, with ICS, with JCK and with N140 was “inactive” in each case. In addition, the Potency entry in the assay on P93_24, with P94_40, in the assay on PAD and with PC15 was “inactive” in each case.

As for `O=C(NC(=O)c1c(F)cccc1F)Nc1ccc(Cl)c(Oc2ncc(C(F)(F)F)cc2Cl)c1`, the Potency result in the assay with FAB9, with GB4, in the assay on HB3, in the assay with ICS, in the assay with JCK and in the assay on N140 was “inactive” in each case. Also, the Potency entry in the assay with P93_24, in the assay with P94_40, with PAD and with PC15 was “inactive” each time.

In the case of `CCC1(CC)C(=O)NC(=O)N(C)C1=O`, the Potency result with FAB9, in the assay on GB4, in the assay with HB3, in the assay on ICS, in the assay on JCK and in the assay with N140 was “inactive” throughout. For the same compound, the Potency entry with P93_24, with P94_40, in the assay with PAD and in the assay on PC15 was “inactive” throughout.

`C[C@]12CCC(=O)C[C@@H]1CC[C@@H]1[C@@H]2CC[C@]2(C)[C@@H](O)CC[C@@H]12`: the Potency entry in the assay on FAB9, in the assay on GB4, with HB3, in the assay with ICS, in the assay with JCK and in the assay with N140 was “inactive” each time. Also, the Potency result in the assay with P93_24, in the assay with P94_40, in the assay on PAD and in the assay with PC15 was “inactive” each time.

As for `O=C(CCl)c1ccc(Oc2ccc(C(=O)CCl)cc2)cc1`, the Potency result in the assay with FAB9, in the assay on GB4, with HB3, with ICS, in the assay on JCK and in the assay with N140 was “inactive” throughout. Besides, the Potency entry with P93_24, in the assay on P94_40, with PAD and in the assay with PC15 was “inactive” throughout.

As to `C[N+]1(C)CCCCC1COC(=O)C(O)(c1ccccc1)c1ccccc1` (stereo not given), the Potency entry in the assay with FAB9, in the assay on GB4, with HB3, in the assay on ICS, in the assay with JCK and in the assay with N140 was “inactive” each time. The Potency entry in the assay on PAD and with PC15 was “inactive” each time.

`O=[N+]([O-])c1ccc(F)c([N+](=O)[O-])c1`: the Potency result in the assay with FAB9, in the assay on GB4, in the assay on HB3, in the assay on ICS, in the assay with JCK and in the assay with N140 was “inactive” in each case. Also, the Potency result with P93_24, with P94_40, with PAD and in the assay with PC15 was “inactive” throughout.

For the compound `O=C(CS(=O)C(c1ccccc1)c1ccccc1)NO` (stereo not given), the Potency entry with FAB9, in the assay on GB4, with HB3, with ICS, in the assay with JCK and in the assay on N140 was “inactive” each time. For the same compound, the Potency entry in the assay with P93_24, in the assay on P94_40, with PAD and in the assay on PC15 was “inactive” throughout.

`O[C@H]1[C@H]2[C@H](O)CCCN2C[C@H]1O`: the Potency result in the assay with FAB9, in the assay with GB4, in the assay on HB3, in the assay on ICS, with JCK and in the assay on N140 was “inactive” each time. The Potency entry in the assay on P93_24, with P94_40, in the assay on PAD and in the assay with PC15 was “inactive” in each case.

On to `CNC1(c2ccccc2Cl)CCCCC1=O` (stereo not given), for which the Potency result with FAB9, in the assay with HB3, in the assay on ICS, in the assay with JCK, in the assay with N140 and with P93_24 was “inactive” each time. The Potency result in the assay with P94_40 and in the assay with PC15 was “inactive” throughout. In addition, the Potency in the assay with GB4 was 12 µM (active).

For `O=C(OCCN1CCCCC1)C(O)(c1ccccc1)c1ccccc1`, the Potency result with FAB9, in the assay on GB4, with HB3, in the assay on ICS, with JCK and in the assay with N140 was “inactive” each time. Moreover, the Potency entry in the assay on P93_24, in the assay with P94_40, in the assay on PAD and in the assay on PC15 was “inactive” throughout.

As for `C=CCN1CCC23c4c5ccc(O)c4O[C@H]2C(=O)CC[C@@]3(O)C1C5` (stereo not given in full), the Potency entry in the assay on FAB9, in the assay with GB4, in the assay on HB3, in the assay with ICS, in the assay with JCK and in the assay on N140 was “inactive” each time. Besides, the Potency result with P93_24, in the assay with P94_40, in the assay on PAD and in the assay on PC15 was “inactive” throughout.

Consider `O=C(O)C(Cl)(Cl)Cl`, for which the Potency result in the assay with FAB9, in the assay on GB4, in the assay on HB3, in the assay with ICS, with JCK and with N140 was “inactive” each time. The Potency result with P93_24, with P94_40, in the assay on PAD and with PC15 was “inactive” in each case.

With `CCCCNCC(O)c1ccc(O)cc1` (stereo not given), the Potency entry in the assay on FAB9, with GB4, in the assay on HB3, with ICS, in the assay on N140 and with P93_24 was “inactive” throughout. The Potency entry with P94_40, in the assay on PAD and with PC15 was “inactive” each time. Moreover, the Potency in the assay on JCK is 1.12 µM (active).

In the case of `CCC1C(C)=NN=C(c2ccc(OC)c(OC)c2)c2cc(OC)c(OC)cc21` (stereo not given), the Potency result in the assay on FAB9, with GB4, with HB3, with JCK, in the assay with P94_40 and in the assay with PAD was “inactive” each time. The Potency result with PC15 is “inactive”. Also, in the assay with ICS, the Potency is 8.91 µM (active).

On to `CCC1(c2ccccc2)C(=O)NC(=O)NC1=O`, for which the Potency entry with FAB9, with GB4, with HB3, in the assay with ICS, in the assay with JCK and in the assay with N140 was “inactive” throughout. In addition, the Potency result in the assay with P93_24, with P94_40, in the assay on PAD and in the assay on PC15 was “inactive” in each case.

For the compound `O=[N+]([O-])C(Br)(CO)CO`, the Potency entry in the assay with FAB9, with GB4, with HB3, in the assay on ICS, in the assay with JCK and in the assay on N140 was “inactive” in each case. For the same compound, the Potency result in the assay on P93_24, in the assay with P94_40, in the assay with PAD and with PC15 was “inactive” in each case.

As to `Clc1ccc(Cl)cc1`, the Potency result with FAB9, in the assay with GB4, in the assay with HB3, with ICS, with JCK and in the assay on N140 was “inactive” in each case. In addition, the Potency result with P93_24, in the assay with P94_40, with PAD and with PC15 was “inactive” throughout.

Regarding `O=[N+]([O-])c1ccccc1`, the Potency entry in the assay with FAB9, in the assay on GB4, with HB3, in the assay with ICS, with JCK and in the assay on N140 was “inactive” each time. Moreover, the Potency entry in the assay with P93_24, with P94_40, with PAD and with PC15 was “inactive” in each case.
